This is part of a sample that, as a whole, favours compounds with a hit. Of some 83,000 tested, about 20% had one in any assay.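 Percent growth is the endpoint: 0 to 100 indicates growth inhibition (40 means 60% inhibition), 0 means no net growth, and negative values indicate cell death.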 Values without a mark were called inactive. Activity calls are given as the source filed them. The calls were made as follows: active = growth percent below 10; inactive = the rest.

Some test systems named below: SK-MEL-2 melanoma; EKVX NSCLC; UO-31 renal; TK-10 renal; ACHN renal; CAKI-1 renal; A498 renal; CCRF-CEM leukemia; MOLT-4 leukemia; SR leukemia; RPMI-8226 leukemia; OVCAR-8 ovarian; OVCAR-5 ovarian; OVCAR-4 ovarian; SK-OV-3 ovarian; IGROV1 ovarian; OVCAR-3 ovarian; NCI/ADR-RES ovarian; HS 578T breast.
Experiment in all cases: NCI-60 one-dose screen, 48 h (100 = growth as untreated, 0 = no growth, -100 = all killed)
Conditions in all cases: 10 µM unless noted

Turning to `CCOC(=O)c1c(CN2CCN(C)CC2)nc2ccc(Cl)cc2c1-c1ccccc1`, the growth was 80% in the experiment on SK-MEL-2 melanoma; 66.4% in the experiment with EKVX NSCLC; 47.3% with UO-31 renal; 82.6% with TK-10 renal; 91.7% with ACHN renal; 52.8% with CAKI-1 renal. Further, the growth in the experiment with A498 renal was 90.7%; in the experiment with CCRF-CEM leukemia, 37.7%; in the experiment with MOLT-4 leukemia, 32.5%; in the experiment with SR leukemia, -2.55% (active); in the experiment on RPMI-8226 leukemia it was 25.5%; in the experiment on OVCAR-8 ovarian, 84%. Also, the growth was 69% in the experiment on OVCAR-5 ovarian; 79.4% in the experiment on OVCAR-4 ovarian; 90.7% in the experiment with SK-OV-3 ovarian; 50.1% with IGROV1 ovarian; 76.8% in the experiment on OVCAR-3 ovarian; 68.7% in the experiment with NCI/ADR-RES ovarian.
With `CC/C=C\C[C@H]1C/C=C2/C(=O)C=C[C@H]2C/C=C\CCCC(=O)O1`, the growth in the experiment with SK-MEL-2 melanoma was 21.4%; in the experiment on EKVX NSCLC, 45%; with UO-31 renal, 55.5%; in the experiment with TK-10 renal, 29.6%; in the experiment on ACHN renal it was -67.7% (active); in the experiment with CAKI-1 renal, 25.2%. The growth in the experiment with A498 renal was 79.5%; in the experiment with CCRF-CEM leukemia it was -6.1% (active); with MOLT-4 leukemia it was 14.3%; in the experiment with SR leukemia it was 4.6% (active); in the experiment with RPMI-8226 leukemia, -10% (active); in the experiment on OVCAR-8 ovarian it was 0.796% (active). The growth with OVCAR-5 ovarian was 87.8%; with OVCAR-4 ovarian, 29.5%; in the experiment with SK-OV-3 ovarian it was 37.3%; with IGROV1 ovarian, 12.4%; in the experiment on OVCAR-3 ovarian, 6.53% (active); with HS 578T breast, 54.2%. Moreover, in the experiment on NCI/ADR-RES ovarian, the growth is 22.4%.
For `c1csc(C2=NN3C(C2)c2ccccc2OC3c2ccncc2)c1` (stereo not drawn), the growth in the experiment on SK-MEL-2 melanoma is 96.3%; with EKVX NSCLC, 78.2%; in the experiment on UO-31 renal, 64.5%; with TK-10 renal, 111%; in the experiment on ACHN renal, 97.7%; with CAKI-1 renal, 78.2%. The growth with A498 renal is 110%; in the experiment on CCRF-CEM leukemia, 95.8%; in the experiment on MOLT-4 leukemia it was 94.4%; with SR leukemia, 100%; in the experiment with RPMI-8226 leukemia, 92.8%; in the experiment with OVCAR-8 ovarian, 96.1%. The growth in the experiment on OVCAR-5 ovarian was 108%; with OVCAR-4 ovarian it was 90.9%; with SK-OV-3 ovarian, 93.8%; in the experiment on OVCAR-3 ovarian, 98.9%; with HS 578T breast, 87.2%; in the experiment on NCI/ADR-RES ovarian, 98.4%.
On to `COc1cccc2c1C(=O)c1c(O)c3c(c(O)c1C2=O)C[C@](O)(C(=O)CO)C[C@H]3O[C@@H]1C[C@@H](NC(=O)CCCCCN(C)C2(c3ccc(F)cc3)CC3CCC2C3)[C@H](O)[C@@H](C)O1` (stereo partly drawn), for which the growth is 73.5% in the experiment with SK-MEL-2 melanoma; 33.9% in the experiment on EKVX NSCLC; 62.8% with UO-31 renal; 68.7% in the experiment on TK-10 renal; -77.4% (active) in the experiment with ACHN renal; 52.6% with CAKI-1 renal. In addition, the growth in the experiment with A498 renal was 54.6%; in the experiment with CCRF-CEM leukemia, -22.2% (active); with MOLT-4 leukemia, -27.7% (active); in the experiment on SR leukemia it was -45.7% (active); in the experiment on RPMI-8226 leukemia, -35.4% (active); in the experiment on OVCAR-8 ovarian it was 21.5%. The growth in the experiment with OVCAR-5 ovarian was -51.6% (active); in the experiment on OVCAR-4 ovarian, 0.206% (active); in the experiment on SK-OV-3 ovarian, 79.5%; in the experiment with IGROV1 ovarian, 56%; with OVCAR-3 ovarian, 5.02% (active); in the experiment on HS 578T breast it was 57.6%. In the experiment with NCI/ADR-RES ovarian, the growth is 80.2%.
For `CC/C=C\C/C=C\C[C@H]1C/C=C2/C(=O)C=C[C@@H]2C/C=C\CCC(=O)O1`, the growth was -56.9% (active) in the experiment on SK-MEL-2 melanoma; 31.4% in the experiment on EKVX NSCLC; -49.7% (active) with UO-31 renal; 7.69% (active) in the experiment on TK-10 renal; -78.9% (active) with ACHN renal; 14.5% with CAKI-1 renal. The growth with A498 renal was 20.7%; in the experiment on CCRF-CEM leukemia, -5.47% (active); in the experiment with MOLT-4 leukemia it was 2.83% (active); in the experiment with SR leukemia, 0.464% (active); in the experiment on RPMI-8226 leukemia, -14.6% (active); with OVCAR-8 ovarian it was 7.21% (active). Also, the growth is 44.6% in the experiment on OVCAR-5 ovarian; 26.7% in the experiment on OVCAR-4 ovarian; 40.9% with SK-OV-3 ovarian; 2.66% (active) in the experiment on OVCAR-3 ovarian; 43.6% in the experiment with HS 578T breast; 17.9% in the experiment on NCI/ADR-RES ovarian.
`NC(=NCCCC1(c2ccccc2)CCCC1)Nc1ccc(Cl)cc1`: the growth in the experiment on SK-MEL-2 melanoma was 35.3%; in the experiment with EKVX NSCLC it was 78.4%; in the experiment on UO-31 renal, 58.5%; with TK-10 renal, 71.1%; in the experiment on ACHN renal it was 34.7%; in the experiment with CAKI-1 renal, 64.9%. The growth with A498 renal was 83.1%; with CCRF-CEM leukemia, 4.14% (active); in the experiment with MOLT-4 leukemia, -0.285% (active); with SR leukemia, -39.7% (active); with RPMI-8226 leukemia, -24.2% (active); in the experiment with OVCAR-8 ovarian it was 60.4%. The growth in the experiment on OVCAR-5 ovarian is 59.8%; in the experiment with OVCAR-4 ovarian it was 41.3%; with SK-OV-3 ovarian, 89%; in the experiment with IGROV1 ovarian, 38.9%; with OVCAR-3 ovarian, 60.8%; in the experiment with NCI/ADR-RES ovarian, 67.1%.
As for `O=C1/C(=C/c2ccc(OCCCOc3ccc(Cl)cc3)cc2)N=C2SCCCN12`, the growth with SK-MEL-2 melanoma is 98.4%; in the experiment on EKVX NSCLC it was 47.6%; with UO-31 renal, 70.9%; in the experiment with TK-10 renal, 72.7%; with ACHN renal, 74.5%; with CAKI-1 renal, 71.6%. Moreover, the growth was 96.5% in the experiment with A498 renal; 69.5% in the experiment on CCRF-CEM leukemia; 62.1% with MOLT-4 leukemia; 67.5% in the experiment on SR leukemia; 45.6% in the experiment with RPMI-8226 leukemia; 65.9% with OVCAR-8 ovarian. Moreover, the growth was 102% with OVCAR-5 ovarian; 49.2% in the experiment on OVCAR-4 ovarian; 105% in the experiment with SK-OV-3 ovarian; 97.8% in the experiment with IGROV1 ovarian; 71.3% with OVCAR-3 ovarian; 107% in the experiment with HS 578T breast. Besides, in the experiment with NCI/ADR-RES ovarian, the growth is 67.4%.
On to `COc1ccc(CN2c3ccccc3Sc3ccccc32)c(C(F)(F)F)c1`, for which the growth in the experiment with SK-MEL-2 melanoma is 3.52% (active); in the experiment on EKVX NSCLC it was 49.9%; with UO-31 renal it was 45.6%; in the experiment with TK-10 renal, 65.5%; with ACHN renal it was 48.7%; in the experiment on CAKI-1 renal, 32.5%. The growth was 4.16% (active) with A498 renal; 10.5% with CCRF-CEM leukemia; 24% in the experiment with MOLT-4 leukemia; 12.1% with SR leukemia; 28.8% with RPMI-8226 leukemia; 31.1% with OVCAR-8 ovarian. In addition, the growth was 65.5% in the experiment on OVCAR-5 ovarian; 44.2% with OVCAR-4 ovarian; 17.8% in the experiment on SK-OV-3 ovarian; 43.4% in the experiment on IGROV1 ovarian; 5.59% (active) in the experiment on OVCAR-3 ovarian; 22.8% in the experiment with HS 578T breast. For the same compound, the growth in the experiment on NCI/ADR-RES ovarian was 22.7%.

The values above are taken from PubChem BioAssay (NCI).
